High-throughput results: PubChem BioAssay, The Scripps Research Institute Molecular Screening Center
Most compounds without a hit are left out; they make up all but 1.1% or so of the library.
PKA-R2B act: activators of human PKA-R2B complex. P22694+P31323. PKA-R2B holoenzyme dissociation, Cy5-IP20 fluorescence polarization; R2B truncated from residue 108, S112A mutant; 0% DMSO only, 100% 113 µM cGMP. activation, % at 11.4 µM. 0.079% of 340,000 active. AID 504700;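 active = activation above a cutoff set at the mean over all compounds plus 3 SD, cut at about 18% in these data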;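 note: higher means more holoenzyme dissociation and a rise in polarization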
Target sequence (P31323 whole entry, looked up, other chains not shown, the tested form may be a part): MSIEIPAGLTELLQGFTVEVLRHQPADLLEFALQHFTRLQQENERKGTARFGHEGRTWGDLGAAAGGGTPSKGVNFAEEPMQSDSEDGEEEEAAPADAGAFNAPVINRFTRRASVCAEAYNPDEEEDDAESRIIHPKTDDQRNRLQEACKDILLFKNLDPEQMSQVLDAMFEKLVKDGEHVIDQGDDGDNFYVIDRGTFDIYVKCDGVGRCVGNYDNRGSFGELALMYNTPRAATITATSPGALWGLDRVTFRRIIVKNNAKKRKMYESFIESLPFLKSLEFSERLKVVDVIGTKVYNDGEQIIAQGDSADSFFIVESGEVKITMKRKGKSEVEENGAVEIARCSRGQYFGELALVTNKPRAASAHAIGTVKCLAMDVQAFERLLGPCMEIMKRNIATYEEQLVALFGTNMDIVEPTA
PKA-R1A activ: PKA-R1A complex activation | P00514+P68181 | PKA-R1A dissociation, Cy5-IP20 fluorescence polarization; scaled: DMSO 0%, 113 µM cGMP 100% | activation, % at 11.4 µM | 0.083% of 340,000 active | AID 504707;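 active = percent activation above the mean of all tested compounds plus 3 SD, cut at about 19% in these data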;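 note: higher means more PKAc released from R1A so a rise in polarization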
MsrA inhibitor: inhibitors of bovine MsrA; purified bovine MsrA, absorbance read-out; inhibition, % at 15.5 µM; 0.75% of 360,000 active; AID 651718;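 note: 0% = vehicle wells with enzyme and 100% = reference inhibitor wells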
bovine MsrA act: activators of bovine methionine sulfoxide reductase A | 0.3% of 360,000 active | AID 602163 | activation, % at 10.6 µM | purified bovine MsrA, absorbance read-out; in the data active = activation above about 7.5%;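 note: 0% = vehicle and 100% = reference activator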
MsrA inh confirm: confirmation of bovine MsrA inhibitors | shares compounds with MsrA inhibitor | purified bovine MsrA, absorbance read-out | inhibition, % at 15.5 µM | AID 651822 | 41% of 2,300 active;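 note: coupled to thioredoxin reductase with NADPH and selenocystamine and DMSO as substrate; 0% = vehicle only and 100% = full effect of reference inhibitor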
Numbers without * were called inactive; nt = no result shown; ! = not confirmed by another sample. Cut-off read from the data, not from the text of the source, unless noted: active = inhibition above about 4.5%; inactive = the rest.

SMILES	PKA-R2B act	PKA-R1A activ	MsrA inhibitor	bovine MsrA act	MsrA inh confirm
Oc1ccc(/C=N/Nc2cc(N3CCCC3)nc(N3CCCC3)n2)cc1	-6	5	1	-6	nt
Cc1cc(C)c(O)c(C(=O)CC2CC(=O)NC(=O)C2)c1	nt	nt	-1	nt	nt
CC(=O)c1ccc(N/N=C2/CCCNC2=O)cc1	nt	nt	7.4*	-8	6.2*
Cc1ccc2nc(SCCC#N)nc(C)c2c1	0	1	-1	-3	nt
COc1cc(/C=N/NC(=O)c2ccc(NC(=O)C3CCCCC3)cc2)ccc1O	-2	-9	4	-6	nt
Cc1[nH]c(C(=O)N/N=C/c2ccc(N(C)C)cc2)c(C)c1C(=O)N/N=C/c1ccc(N(C)C)cc1	2	-9	7.5*	-11	5.2*
COCCCNC(=O)[C@H]1O[C@@H](n2cnc3c(=O)[nH]c(N)nc32)[C@H](O)[C@@H]1O	nt	nt	0	nt	nt
COc1ccc2cc3cc(C(=O)NCc4ccco4)oc3nc2c1	-7	-2	4.8*	-3	2
COc1cc(/C=C(\C#N)C(=O)NCC2CCCO2)ccc1OCC(=O)O (centres undefined)	nt	nt	5.5*	-6	4
CCn1c(C)nc2cc(C(=O)N/N=C/c3ccc(N4CCOCC4)cc3)ccc21	-5	8	5.5*	-6	6.0*
c1ccc(-c2onc3cc4c(cc23)OCCO4)cc1	-9	3	5.1*	0	2
CCOc1cc(C)cc2oc(=O)cc(-c3ccccc3)c12	-5	3	6.5*	-1	5.1*
O=c1cc2[nH]c3ccccc3c(=O)n2nc1-c1ccccc1	7	-3	4.9*	-6	1
O=C(O)c1ccc(NS(=O)(=O)c2ccc3c(c2)C(=O)c2ccccc2C3=O)cc1	nt	nt	24*	-8	15*
COc1cccc(CNC(=O)[C@H]2CCCN2C(=O)[C@H]2CCCN2C(=O)c2ccc(F)cc2F)c1	nt	nt	0	nt	nt
CSc1ccc(/C=C(/NC(=O)c2ccco2)C(=O)N2CCOCC2)cc1	-4	-8	5.0*	0	1
Cc1cccc(CC(C)NC(=O)c2cc(COc3ccc(C)c(C)c3)on2)n1 (centres undefined)	-7	5	1	-3	nt
O=C(O)c1ccc2cccc(O)c2n1	nt	nt	3	-3	nt
CCOc1cc(/C=N/NC(=O)c2ccc(CN3CCOCC3)cc2)ccc1OC	5	1	5.3*	-12	4
COc1cccc(C(=O)N[C@@H](Cc2cccnc2)C(=O)N2CCC[C@H]2C(=O)NC2CCCC2)c1	nt	nt	0	nt	nt
CC1=C(C#N)C(=O)NC(=O)/C1=C\c1ccc(-c2ccc(C)cc2[N+](=O)[O-])o1	-2	4	9.2*	-5	4
CC1CCN(S(=O)(=O)c2ccc(C(=O)Nc3nnc(-c4ccco4)o3)cc2)CC1	-1	-11	1	-12	nt
CCOC(=O)c1ccccc1NC(=O)CN(c1ccccc1OC)S(C)(=O)=O	3	-5	-1	-2	nt
CS(=O)(=O)c1ccc2nc(NC(=O)c3ccc(S(=O)(=O)NCC4CCCO4)cc3)sc2c1 (centres undefined)	0	13	5.0*	-3	4
CN1/C(=C\C=C(C#N)C#N)C(C)(C)c2ccccc21	1	3	0	-16	nt
SMILES	PKA-R2B act	PKA-R1A activ	MsrA inhibitor	bovine MsrA act	MsrA inh confirm
CN1CCN(C(=O)/C(=C/c2ccc(F)cc2)NC(=O)c2ccccc2)CC1	-7	-1	0	-2	nt
Cc1ccc(/C=N\Nc2nc3ccc(Cl)cc3[nH]2)o1	10	2	4.7*	0	4
COc1ccc(N2CC(C(=O)NCc3n[nH]c(=O)c4ccccc34)CC2=O)cc1 (centres undefined)	-5	0	-1	-4	nt
COc1ccc(/C=N/NC(=O)c2cccc(NC(=O)c3ccccc3Cl)c2)c(OC)c1	-3	-5	5.3*	-15	2
Cc1ccc(-c2c(C)cc3oc(=O)cc(-c4ccccc4)c3c2C)cc1	4	-2	0	-2	nt
O=C(CN1CCCCCC1)Nc1ccc([N+](=O)[O-])cc1Br	0	-7	4.8*	-6	7.2*
COc1ccc(/C=N/NC(=S)Nc2ccccc2)cc1COc1ccc(Br)cc1	-5	-5	2	-4	nt
COc1ccc(OCCOc2ccc(S(=O)(=O)N3CCCC3)cc2C(N)=O)cc1	0	3	0	2	nt
O=C(O)c1ccc(N/N=C2/CCCc3ccccc32)cc1	6	3	5.8*	-11	7.0*
Cn1cnnc1SC/C(O)=C(\C#N)c1nc2ccccc2[nH]1	-12	1	4.8*	-8	2
CCN(CC)c1ccc(C(=O)c2ccccc2C(=O)O)c(O)c1	1	4	4.7*	-4	4.8*
CC1(C)CC(=O)C=C(Nc2cccc(F)c2)C1	-9	-6	3	-4	nt
COC(=O)C1=C(C)N(Cc2ccccc2C(F)(F)F)C(=NCc2cc(OC)c(OC)c(OC)c2)NC1c1cccc(F)c1 (centres undefined)	nt	nt	-3	nt	nt
O=C(c1ccc(F)cc1)N1CCN(S(=O)(=O)c2ccc(Br)cc2)CC1	-1	-5	-1	-3	nt
O=C(COc1ccc2c(-c3ccccc3)cc(=O)oc2c1)NCC1CCC(C(=O)O)CC1 (centres undefined)	4	1	5.0*	-2	3
O=c1cccc(-c2ccc3ccccc3c2)o1	nt	nt	5.0*	nt	3
Cc1nc(NC(=O)c2ccc(Br)s2)sc1C(=O)N(C)C	-5	4	5.0*	-13	2
COc1ccccc1-c1cc(C(F)(F)F)nc(N2CCN(c3ccccc3)CC2)n1	-12	-5	1	-1	nt
CCOc1cc(/C=N/NC(=O)c2ccc(NC(=O)C3CC3)cc2)ccc1O	-4	-11	5.3*	-6	4
CSCc1c(C(=O)N2CCCc3ccccc32)oc2ccccc12	-4	1	8.4*	-3	0
COC(=O)CCC(=O)Nc1ccc(S(=O)(=O)Nc2nc(C)cc(C)n2)cc1	8	-2	0	-2	nt
CCCOc1c(OC)cccc1C1CC(=O)Nc2cc3c(cc21)OCO3 (centres undefined)	-2	3	5.1*	-4	4.7*
CCC(C)N(C(=O)CSc1nnc(-c2cccs2)n1C1CC1)C1CCS(=O)(=O)C1 (centres undefined)	-23	-3	1	-3	nt
CC(=O)C1=C(O)C(=O)N(c2cc(C(C)(C)C)on2)C1c1ccc(Br)cc1 (centres undefined)	-5	-7	4.9*	1	2
COc1ccc(N=C2CC(C)(C)CC(=O)/C2=C(/O)c2ccccc2)cc1	-11	3	4.9*	-2	1
N#CC(C(=O)c1ccco1)c1ccccn1 (centres undefined)	-4	-9	5.9*	-8	4
O=C(N[C@H](C(=O)N1CCC[C@H]1C(=O)NCc1ccccc1)C1CCCCC1)c1ccc(Cl)c(Cl)c1	nt	nt	2	nt	nt
Cc1sc2nc3n(c(=O)c2c1C)CCCS3	9	-3	2	-3	nt
